TGFb inhibitor = inhibitors of TGF-b signaling | HepG2 CAGA-GFP TGF-b/SMAD3 reporter, GFP fluorescence, 18 h; TGF-beta stimulated, 500 pg/mL final | Potency, µM (series often up to 46.1 µM), for inactives: at the top dose activity, negative = inhibition, hits mostly inhibitors | 410,000 tested, 1.2% active; further: potency means the concentration at half of the fitted maximal effect; on the % scale 0 is the no-effect control and ±100 the full control effect; nearly all actives have a fitted effect of over 65% in size
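HEPG2 CAGA-GFP, 1000 cells/well; 2 h settle, 37 C; cpd via pin tool; TGF-b 500 pg/mL final; 18 h, 37 C; GFP imaging ex488/em500-530; %Activity normalised to -TGF-b and +DMSO controls; CRC fit, curve class.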
TDP1 block = blocks human tyrosyl-DNA phosphodiesterase 1; AID 485290; Potency, µM (highest dose often 130 µM), without a hit: at the highest dose activity change, negative = inhibition, most hits filed as inhibitors; 350,000 tested, 0.28% active; recombinant TDP1, AlphaScreen DNA substrate cleavage; further: potency means the concentration at half of the fitted maximal effect; on the % scale 0 is the no-effect control and ±100 the full control effect; nearly all actives have a fitted effect of over 40% in size
Target sequence (Q9NUW8 whole entry, looked up): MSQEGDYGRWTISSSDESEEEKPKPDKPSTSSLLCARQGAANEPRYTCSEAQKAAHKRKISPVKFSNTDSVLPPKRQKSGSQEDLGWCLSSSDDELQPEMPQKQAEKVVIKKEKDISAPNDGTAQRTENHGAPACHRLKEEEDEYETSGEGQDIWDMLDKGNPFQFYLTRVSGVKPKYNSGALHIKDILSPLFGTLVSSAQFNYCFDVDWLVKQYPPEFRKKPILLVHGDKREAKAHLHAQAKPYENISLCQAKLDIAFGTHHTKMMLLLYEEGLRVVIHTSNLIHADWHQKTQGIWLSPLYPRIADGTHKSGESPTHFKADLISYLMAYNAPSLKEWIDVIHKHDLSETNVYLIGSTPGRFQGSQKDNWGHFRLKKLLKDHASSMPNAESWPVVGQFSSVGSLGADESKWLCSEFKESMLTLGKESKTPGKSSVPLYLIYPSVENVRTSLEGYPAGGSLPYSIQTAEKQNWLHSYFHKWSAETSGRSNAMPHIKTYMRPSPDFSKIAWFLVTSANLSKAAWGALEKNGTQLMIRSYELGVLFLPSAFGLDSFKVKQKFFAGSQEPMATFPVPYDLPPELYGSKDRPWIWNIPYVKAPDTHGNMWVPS
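Recombinant E. coli-expressed Tdp1 (1 nM) preincubated with compound 15 min at RT, then 5'-biotin/3'-phosphotyrosine-FITC DNA substrate (15 nM) added for 5 min. AlphaScreen beads (10 ug/ml) added, 10 min RT; tyrosine-FITC cleavage read as signal loss.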
HepG2 viability = kills HepG2 cells in TGF-b inhibitor counter-screen; HepG2 CAGA-GFP viability, ATP luminescence, 18 h; AID 588856; 410,000 tested, 0.76% active; Potency, µM (doses to about 46.1 µM), for the others: at the highest dose activity change, negative = cytotoxicity, hits mostly cytotoxic; further: potency means the concentration at half of the fitted maximal effect
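HepG2 CAGA-GFP cells (1000/well, DMEM with 1% FBS) received compound, then TGF-beta at 500 pg/mL final, and were incubated 18 hours at 37 degrees C. Viability was read by CellTiter-Glo luminescence. Media-only wells were set as complete cell-killing and DMSO as no toxicity.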
TDP1 cell CPT = DT40-hTDP1 cell growth loss with CPT. 420,000 tested, 12% active. Potency, µM (highest dose often 46.2 µM), inactives show at the top dose activity change, negative = growth inhibition, most hits filed as inhibitors. chicken DT40 Tdp1-/-;hTDP1 cells + 20 nM CPT, ATP luminescence, 48 h; further: potency means the concentration at half of the fitted maximal effect; on the % scale 0 is the no-effect control and ±100 the full control effect; nearly all actives have a fitted effect of over 55% in size
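Cell growth measured by CellTiter-Glo luminescence after a minimum 48 h, 37 C compound exposure with 20 nM CPT in Tdp1-knockout DT40 cells stably expressing hTDP1, seeded 400/well; qHTS titration format.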
TDP1 cell noCPT = qHTS for Inhibitors of human tyrosyl-DNA phosphodiesterase 1 (TDP1): qHTS in cells in absence of CPT | DT40 Tdp1-/- hTDP1 cells, no CPT, ATP luminescence, 48 h | Potency, µM (series often up to 46.2 µM), for inactives: top-dose activity change, negative = growth inhibition, actives largely listed as inhibitors | 420,000 tested, 15% active | AID 686978, 2013; further: potency means the concentration at half of the fitted maximal effect; on the % scale 0 is the no-effect control and ±100 the full control effect; nearly all actives have a fitted effect of over 55% in size
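Growth kinetics read by CellTiter-Glo luminescence after ≥48 hr at 37 °C. Cells: DT40 Tdp1-/- stably carrying human TDP1, 400 per well, compound exposure in the absence of CPT (DMSO vehicle).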
IL-1B inflam inh = blocks inflammasome-driven IL-1 beta release; THP-1 LPS/ATP IL-1B secretion, AlphaLISA, 16 h; active compounds read low; activity change, % at 57.5 µM; 360,000 tested, 4.7% active; AID 743279; in the data active means activity change below about -50%; inconclusive means mostly about -30% to -49%; further: on the % scale 0 is the no-effect control and ±100 the full control effect
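Secreted IL-1B measured by AlphaLISA bead assay after 16 h compound exposure of THP-1 cells; compounds (final up to 57.5 uM) added 1 h before LPS (250 ng/mL) and ATP (1.25 mM) stimulation; lower signal means less secretion.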
An asterisk follows results filed as active; ? = inconclusive; / = not tested or not shown. Rows were chosen to be rich in hits. Some 18% of all compounds tested hit in one or more screens of this group. Unless noted, the call rests on the fitted dose curve; in most records, active means well fitted curve in the direction sought with a large enough effect; inconclusive means small, poorly fitted or top-dose-only effect, or another doubt; inactive means no such curve, though single readings can be large; an effect the other way counts as inactive or inconclusive.

SMILES | TGFb inhibitor | TDP1 block | HepG2 viability | TDP1 cell CPT | TDP1 cell noCPT | IL-1B inflam inh
Cc1nnn(C23CC4CC(CC(CC(=O)Nc5ccc(C)c(Cl)c5)(C4)C2)C3)n1 | ? | 0.0% | -3.8% | ? | ? | -5.4
CCc1ccc(-n2c(SCC(=O)c3ccc4c(c3)NC(=O)CO4)nc3ccccc3c2=O)cc1 | -7.8% | 1.2% | -1.3% | ? | 20.6µM* | 53.2
COc1cc(CNCc2cccc(OC)c2OC)cc(OC)c1 | 3.4% | / | -15.4% | ? | ? | -24.6
COc1ccc(CN2CCN(CCc3ccccc3)C(CCO)C2)c(O)c1 (stereo not given) | -2.5% | 0.0% | -22.1% | -10.8% | -13.7% | 26.7
COC(=O)c1ccc(NC(=O)Nc2cccc(F)c2)cc1 | -24.1% | 0.0% | -25.9% | ? | ? | -91.8*
O=C(Nc1ccc(C(=O)N2CCC(O)(c3ccc(Cl)c(C(F)(F)F)c3)CC2)cc1)c1ccc(Br)o1 | ? | -0.2% | -4.1% | ? | 18.4µM* | -61.4*
C=CCNc1oc(-c2cccc(Cl)c2)nc1C#N | ? | 1.1% | -24.7% | / | / | /
Cc1ccc(Cl)cc1NC(=O)Nc1cccs1 | ? | -2.6% | -46.4% | -25.5% | 20.6µM* | -4.1
O=C(C1CC12CCCC2)N1CCC(CO)(Cc2ccccc2Cl)CC1 (stereo not given) | ? | 7.4% | -30.7% | -28.3% | -29.6% | -15.5
Cc1cccc(-n2c(Cc3ccccc3)nnc2SCc2nc(-c3cccs3)no2)c1 | 12.6µM* | 2.5% | -51.7% | ? | ? | /
CC(C)CNC(=O)COC(=O)c1cc(S(=O)(=O)N2CCCCC2)ccc1N1CCOCC1 | -0.8% | 6.2% | 1.3% | -7.7% | -16.1% | -14.9
CCOc1ccccc1CN1CCc2nc(N3CCN(c4ccccc4F)CC3)ncc2C1 | ? | 6.2% | -20.0% | 16.4µM* | 20.6µM* | /
CC(CN1CCCCC1)OC(=O)/C=C/c1ccccc1 (stereo not given) | -6.1% | 1.9% | -2.0% | -3.2% | 22.0% | 18.8
Cc1ccc2nc(SCc3nnc(-c4ccccc4)o3)[nH]c2c1 | -16.2% | 4.8% | -9.5% | 4.9% | -23.8% | 11.0
Cc1cc(C(=O)NCc2ccccc2Cl)c2c(C)nn(-c3ccccc3)c2n1 | 2.5% | 2.1% | -3.3% | / | / | /
CCCCCn1c(=O)[nH]c2cc(C(=O)NCCN(CC)CC)ccc2c1=O | 2.0% | 4.9% | -33.7% | 9.2µM* | 20.6µM* | -11.8
CC1CC(C)CN(C(=O)Cn2ncc3c([nH]c4ccccc43)c2=O)C1 (stereo not given) | ? | 2.5% | -44.8% | ? | ? | 26.5
Cc1c(Cl)cccc1NC(=O)Cn1c(=O)cc(C)c2c(C)nn(-c3cccc(F)c3)c21 | -3.1% | 4.5% | 8.0% | 0.3% | -19.7% | /
CN(C)CCCN(C(=O)c1cc2cc([N+](=O)[O-])ccc2s1)c1nc2cc3c(cc2s1)OCCO3 | ? | 13.3% | -97.9% | 1.3µM* | 2.31µM* | 0.0
COc1ccc2c(c1)O[C@@H](c1cccc(C(F)(F)F)c1)[C@H](OC(=O)Nc1ccc(OC(F)F)cc1)C2=O | ? | 14.3% | -6.2% | ? | 20.6µM* | -21.2
N#C/C(=C(/O)COC(=O)c1ccc2c(c1)OCCO2)c1nc2ccccc2[nH]1 | -6.2% | 9.6% | 15.8µM* | -3.9% | -1.3% | -65.5*
CN(CC(=O)NCC(c1ccco1)N1CCCCC1)S(=O)(=O)c1ccc(Cl)cc1 (stereo not given) | -3.2% | 6.0% | -22.0% | ? | ? | -6.8
Cc1cccc(/C=N/Nc2cc(N3CCOCC3)nc(N3CCOCC3)n2)c1 | 12.5% | 5.9% | -42.6% | 3.26µM* | 16.4µM* | -78.4*
